Assay results taken from the supplement of paper PMC10849652.
Targets with a hit are over-represented here; the source holds about 8,800 in all. About 0.5% of all pairs of compound and target were hits. Unmarked numbers belong to inactive results.

Assays:
Experiment in all cases: log2 fold change, soluble protein after heating vs DMSO (PISA); higher = thermal stabilisation; K562 lysate, 10 uM; active = over 0.2 and 3.5 SD of the protein, either way, in both replicates (recomputed)
vemurafenib = compound: CCCS(=O)(=O)Nc1ccc(F)c(C(=O)c2c[nH]c3ncc(-c4ccc(Cl)cc4)cc23)c1F [vemurafenib]
Outline: (§1)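 Pellets of K562 cells were dounce-homogenised in PBS pH 7.4 with 1 mM MgCl2, and the crude extract was held at 1 mg/mL protein for a 30 min treatment with 10 μM compound. Aliquots were heated for 3 min over 48°C-58°C and pooled before NP-40 was added to 0.5% at 4°C. The supernatant from 21,000xg for 90 min was quantified by TMTpro 16plex LC-MS/MS with channel sums equalised. Values are reported from duplicates as log-two fold change in thermal stability relative to solvent controls.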

[1] = compound: CCCS(=O)(=O)Nc1ccc(F)c(C(=O)c2c[nH]c3ncc(Cl)cc23)c1F
Outline: as §1

barasertib = compound: CCN(CCCOc1ccc2c(Nc3cc(CC(=O)Nc4cccc(F)c4)[nH]n3)ncnc2c1)CCOP(=O)(O)O [barasertib]
Outline: as §1

[2] = compound: CC[C@@H]1C(=O)N(C)c2cnc(Nc3ccc(C(=O)NC4CCN(C)CC4)cc3OC)nc2N1C1CCCC1
Outline: as §1

volasertib = compound: CC[C@@H]1C(=O)N(C)c2cnc(Nc3ccc(C(=O)N[C@H]4CC[C@H](N5CCN(CC6CC6)CC5)CC4)cc3OC)nc2N1C(C)C [volasertib]
Outline: as §1

[3] = compound: CCn1c(C(=O)N(C2CC2)C2CC2)cc2c3c(ncn3C)c(Nc3cc(C)n(C)n3)nc21
Outline: as §1

[4] = compound: CCn1cc(-c2ccnc3[nH]c(-c4cccc(CN(C)C)c4)cc23)c(-c2ccc(NC(=O)N(C)C)cc2)n1
Outline: as §1

[5] = compound: CN1CCC(CNc2ccc3ncc(-c4cccc(OC(F)(F)F)c4)n3n2)CC1
Outline: as §1

saracatinib = compound: CN1CCN(CCOc2cc(OC3CCOCC3)c3c(Nc4c(Cl)ccc5c4OCO5)ncnc3c2)CC1 [saracatinib]
Outline: as §1

sotrastaurin = compound: CN1CCN(c2nc(C3=C(c4c[nH]c5ccccc45)C(=O)NC3=O)c3ccccc3n2)CC1 [sotrastaurin]
Outline: as §1

Sequence of UniProt P27448 (P27448 whole entry, looked up): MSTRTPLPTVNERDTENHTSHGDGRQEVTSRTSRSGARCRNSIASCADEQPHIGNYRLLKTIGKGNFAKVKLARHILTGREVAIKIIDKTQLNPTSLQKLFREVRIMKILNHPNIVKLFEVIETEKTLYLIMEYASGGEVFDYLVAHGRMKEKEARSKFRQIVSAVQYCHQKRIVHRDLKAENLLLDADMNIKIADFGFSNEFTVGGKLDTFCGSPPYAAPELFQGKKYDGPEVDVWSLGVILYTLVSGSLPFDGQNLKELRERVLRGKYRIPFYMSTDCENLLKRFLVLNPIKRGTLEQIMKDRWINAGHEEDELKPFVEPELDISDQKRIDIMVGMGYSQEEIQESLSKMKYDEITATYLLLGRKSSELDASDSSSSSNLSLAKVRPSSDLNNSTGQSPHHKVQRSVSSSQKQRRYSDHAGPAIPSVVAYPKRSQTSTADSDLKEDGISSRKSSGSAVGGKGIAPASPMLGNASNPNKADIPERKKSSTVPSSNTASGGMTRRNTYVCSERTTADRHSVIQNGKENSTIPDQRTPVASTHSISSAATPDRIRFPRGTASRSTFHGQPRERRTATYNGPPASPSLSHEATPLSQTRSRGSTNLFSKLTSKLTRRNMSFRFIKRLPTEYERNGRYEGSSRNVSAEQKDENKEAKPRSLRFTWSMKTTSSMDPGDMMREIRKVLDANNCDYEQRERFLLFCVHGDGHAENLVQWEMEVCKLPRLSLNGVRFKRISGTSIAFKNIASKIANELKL
Sequence of UniProt Q8WV92 (Q8WV92 whole entry, looked up): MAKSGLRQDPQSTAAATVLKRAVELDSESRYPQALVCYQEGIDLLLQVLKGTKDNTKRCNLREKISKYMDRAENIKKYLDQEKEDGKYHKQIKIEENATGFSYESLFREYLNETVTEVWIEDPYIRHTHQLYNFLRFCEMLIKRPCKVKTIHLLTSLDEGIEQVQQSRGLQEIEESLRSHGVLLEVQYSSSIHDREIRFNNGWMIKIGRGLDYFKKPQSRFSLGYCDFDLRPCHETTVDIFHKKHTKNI
Sequence of UniProt Q93074 (Q93074 whole entry, looked up): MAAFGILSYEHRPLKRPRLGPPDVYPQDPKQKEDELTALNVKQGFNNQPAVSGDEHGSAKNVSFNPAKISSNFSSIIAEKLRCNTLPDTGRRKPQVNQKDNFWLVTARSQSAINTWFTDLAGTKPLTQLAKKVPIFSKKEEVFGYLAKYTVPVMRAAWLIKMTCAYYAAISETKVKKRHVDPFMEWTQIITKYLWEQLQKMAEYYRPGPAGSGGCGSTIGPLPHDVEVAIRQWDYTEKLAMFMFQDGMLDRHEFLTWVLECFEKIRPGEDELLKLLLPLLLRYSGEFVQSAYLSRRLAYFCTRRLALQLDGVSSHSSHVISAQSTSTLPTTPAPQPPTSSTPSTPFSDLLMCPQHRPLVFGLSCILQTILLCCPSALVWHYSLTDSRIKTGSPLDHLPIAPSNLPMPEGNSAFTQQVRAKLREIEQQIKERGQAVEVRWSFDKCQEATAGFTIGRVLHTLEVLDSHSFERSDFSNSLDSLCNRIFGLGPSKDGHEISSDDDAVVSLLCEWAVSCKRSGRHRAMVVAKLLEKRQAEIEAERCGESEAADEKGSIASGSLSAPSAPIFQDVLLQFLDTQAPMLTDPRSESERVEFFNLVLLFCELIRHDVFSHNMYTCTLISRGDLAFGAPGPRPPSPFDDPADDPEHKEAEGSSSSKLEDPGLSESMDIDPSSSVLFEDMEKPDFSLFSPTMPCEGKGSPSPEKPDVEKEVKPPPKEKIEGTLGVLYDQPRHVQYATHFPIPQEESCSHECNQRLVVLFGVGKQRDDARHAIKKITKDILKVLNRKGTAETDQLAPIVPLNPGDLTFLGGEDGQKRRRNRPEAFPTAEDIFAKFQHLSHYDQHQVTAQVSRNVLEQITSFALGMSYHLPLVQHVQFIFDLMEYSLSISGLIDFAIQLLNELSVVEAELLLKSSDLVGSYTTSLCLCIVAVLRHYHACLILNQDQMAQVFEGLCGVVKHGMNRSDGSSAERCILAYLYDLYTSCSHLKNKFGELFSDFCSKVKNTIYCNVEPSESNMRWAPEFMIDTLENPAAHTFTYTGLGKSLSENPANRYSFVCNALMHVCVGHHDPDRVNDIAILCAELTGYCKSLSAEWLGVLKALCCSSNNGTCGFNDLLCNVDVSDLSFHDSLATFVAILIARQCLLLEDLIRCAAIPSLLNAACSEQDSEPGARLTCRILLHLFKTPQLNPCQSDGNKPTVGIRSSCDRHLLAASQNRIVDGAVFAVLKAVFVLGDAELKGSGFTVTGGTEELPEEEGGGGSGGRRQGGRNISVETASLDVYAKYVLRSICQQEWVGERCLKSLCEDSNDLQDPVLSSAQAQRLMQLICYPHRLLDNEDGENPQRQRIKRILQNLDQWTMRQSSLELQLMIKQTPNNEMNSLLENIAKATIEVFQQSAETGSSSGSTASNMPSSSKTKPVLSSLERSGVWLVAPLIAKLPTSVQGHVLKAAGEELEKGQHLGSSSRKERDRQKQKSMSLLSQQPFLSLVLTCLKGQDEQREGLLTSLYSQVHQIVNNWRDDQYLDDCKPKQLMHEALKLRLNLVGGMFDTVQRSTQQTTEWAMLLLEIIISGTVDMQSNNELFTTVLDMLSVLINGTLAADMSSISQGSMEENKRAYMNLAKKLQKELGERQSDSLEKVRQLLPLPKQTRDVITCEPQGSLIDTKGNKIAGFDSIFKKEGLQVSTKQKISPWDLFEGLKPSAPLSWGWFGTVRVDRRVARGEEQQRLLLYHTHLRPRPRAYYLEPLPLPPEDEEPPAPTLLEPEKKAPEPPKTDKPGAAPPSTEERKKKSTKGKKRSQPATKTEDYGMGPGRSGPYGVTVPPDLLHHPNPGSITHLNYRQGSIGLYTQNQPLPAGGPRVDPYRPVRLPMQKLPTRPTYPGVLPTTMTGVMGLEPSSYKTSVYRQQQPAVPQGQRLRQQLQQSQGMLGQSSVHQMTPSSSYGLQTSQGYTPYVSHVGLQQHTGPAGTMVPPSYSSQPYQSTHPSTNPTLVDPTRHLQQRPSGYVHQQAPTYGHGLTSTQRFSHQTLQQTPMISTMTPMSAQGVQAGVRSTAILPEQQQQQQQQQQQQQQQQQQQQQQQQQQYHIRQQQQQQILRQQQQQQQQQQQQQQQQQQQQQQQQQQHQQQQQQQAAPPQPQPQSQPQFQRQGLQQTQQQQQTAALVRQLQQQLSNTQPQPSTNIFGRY
Sequence of UniProt Q9H8H3 (Q9H8H3 whole entry, looked up): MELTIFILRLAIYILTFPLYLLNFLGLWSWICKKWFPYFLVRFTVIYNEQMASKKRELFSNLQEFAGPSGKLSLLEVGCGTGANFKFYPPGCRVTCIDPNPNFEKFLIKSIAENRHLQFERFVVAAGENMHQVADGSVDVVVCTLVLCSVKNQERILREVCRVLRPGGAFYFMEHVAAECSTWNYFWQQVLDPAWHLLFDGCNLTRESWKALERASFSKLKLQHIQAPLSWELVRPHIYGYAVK
Sequence of UniProt O95239 (O95239 whole entry, looked up): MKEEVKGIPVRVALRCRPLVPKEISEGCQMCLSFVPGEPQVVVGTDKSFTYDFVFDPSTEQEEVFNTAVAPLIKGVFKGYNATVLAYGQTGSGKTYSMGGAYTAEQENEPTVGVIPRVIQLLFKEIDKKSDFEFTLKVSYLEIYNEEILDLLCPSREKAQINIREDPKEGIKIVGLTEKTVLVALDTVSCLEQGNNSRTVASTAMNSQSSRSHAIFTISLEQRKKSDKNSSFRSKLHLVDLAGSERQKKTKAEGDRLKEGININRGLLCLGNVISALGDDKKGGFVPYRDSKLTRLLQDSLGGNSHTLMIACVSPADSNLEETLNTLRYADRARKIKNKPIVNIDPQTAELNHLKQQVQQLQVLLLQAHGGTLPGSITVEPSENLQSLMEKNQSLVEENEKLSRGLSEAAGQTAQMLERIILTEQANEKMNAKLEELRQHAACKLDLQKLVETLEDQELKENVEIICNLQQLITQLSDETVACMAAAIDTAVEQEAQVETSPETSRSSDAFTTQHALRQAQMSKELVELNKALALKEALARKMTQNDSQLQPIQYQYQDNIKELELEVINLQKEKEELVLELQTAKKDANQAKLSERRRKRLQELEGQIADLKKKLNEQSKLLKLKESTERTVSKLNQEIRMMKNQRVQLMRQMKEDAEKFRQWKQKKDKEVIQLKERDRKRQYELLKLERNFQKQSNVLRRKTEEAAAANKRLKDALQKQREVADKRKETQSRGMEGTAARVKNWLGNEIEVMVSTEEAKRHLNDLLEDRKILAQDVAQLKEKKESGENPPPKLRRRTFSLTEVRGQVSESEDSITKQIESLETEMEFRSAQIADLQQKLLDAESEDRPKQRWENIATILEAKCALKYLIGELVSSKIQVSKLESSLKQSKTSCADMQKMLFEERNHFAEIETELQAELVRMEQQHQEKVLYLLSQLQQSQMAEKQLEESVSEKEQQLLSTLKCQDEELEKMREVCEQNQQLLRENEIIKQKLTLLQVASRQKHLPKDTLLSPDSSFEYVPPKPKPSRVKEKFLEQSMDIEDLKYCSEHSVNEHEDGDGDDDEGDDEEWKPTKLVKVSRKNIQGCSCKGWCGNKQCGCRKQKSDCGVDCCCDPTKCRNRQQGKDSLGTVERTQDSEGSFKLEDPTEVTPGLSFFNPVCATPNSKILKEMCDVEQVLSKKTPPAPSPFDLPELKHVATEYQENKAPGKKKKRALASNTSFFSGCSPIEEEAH
Sequence of UniProt Q9NX58 (Q9NX58 whole entry, looked up): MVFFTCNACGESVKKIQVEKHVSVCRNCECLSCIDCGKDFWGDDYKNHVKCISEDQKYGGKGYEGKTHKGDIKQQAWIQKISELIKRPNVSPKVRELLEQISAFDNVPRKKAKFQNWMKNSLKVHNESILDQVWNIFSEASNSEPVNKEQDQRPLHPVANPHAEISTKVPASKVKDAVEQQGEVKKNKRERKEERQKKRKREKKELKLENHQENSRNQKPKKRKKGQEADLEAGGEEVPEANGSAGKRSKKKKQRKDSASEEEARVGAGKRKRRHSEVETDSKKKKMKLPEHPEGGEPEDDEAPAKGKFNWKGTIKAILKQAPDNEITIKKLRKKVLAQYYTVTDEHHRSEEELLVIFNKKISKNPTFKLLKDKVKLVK

| Target | log2 fold change (vemurafenib) | log2 fold change [1] | log2 fold change (barasertib) | log2 fold change [2] | log2 fold change (volasertib) | log2 fold change [3] | log2 fold change [4] | log2 fold change [5] | log2 fold change (saracatinib) | log2 fold change (sotrastaurin) |
| --- | --- | --- | --- | --- | --- | --- | --- | --- | --- | --- |
| MED13L (UniProt Q71F56) | -0.043 | -0.012 | 0.028 | 0.01 | -0.058 | 0.038 | -0.023 | 0.064 | -0.037 | -0.018 |
| LSS (UniProt P48449) | 0.016 | -0.009 | 0.044 | -0.078 | 0.434 (active) | -0.009 | -0.09 | 0.123 | -0.043 | 0 |
| MARK3 (UniProt P27448) | -0.003 | 0.036 | -0.001 | 0.038 | 0.042 | 0.005 | -0.114 | -0.237 | -0.015 | -0.228 |
| LZTS1 (UniProt Q9Y250) | -0.047 | -0.034 | 0.218 | 0.042 | 0.074 | -0.53 | 0.493 | -0.132 | 0 | -0.116 |
| MED16 (UniProt Q9Y2X0) | -0.059 | 0.008 | -0.113 | -0.04 | -0.036 | 0.056 | 0.177 | -0.189 | -0.014 | -0.018 |
| METTL7A (UniProt Q9H8H3) | -0.08 | 0.056 | -0.123 | -0.022 | 0.226 | -0.018 | 0.014 | 0.081 | -0.028 | -0.028 |
| LUZP1 (UniProt Q86V48) | 0.037 | 0.003 | 0.013 | 0.086 | -0.015 | 0.012 | 0.108 | 0.014 | -0.024 | -0.01 |
| MAPK14 (UniProt Q16539) | 0.175 | 0.081 | 0.021 | -0.192 | -0.056 | -0.052 | -0.035 | 0.093 | 0.226 | -0.058 |
| MRPL46 (UniProt Q9H2W6) | 0.058 | -0.001 | -0.015 | 0.115 | 0.044 | 0.064 | 0.523 (active) | -0.029 | 0.024 | 0.032 |
| MORC2 (UniProt Q9Y6X9) | 0.049 | 0.01 | 0.054 | 0.022 | 0.002 | -0.006 | -0.041 | 0.008 | 0.042 | 0.037 |
| KIFC1 (UniProt Q9BW19) | -0.008 | 0.037 | 0.002 | 0.006 | -0.084 | -0.031 | -0.045 | -0.031 | 0.021 | 0.071 |
| MLH1 (UniProt P40692) | 0.042 | -0.039 | 0.014 | 0.013 | -0.002 | 0.014 | -0.029 | -0.023 | 0.051 | 0.02 |
| MLLT11 (UniProt Q13015) | -0.054 | -0.048 | 0.143 | -0.199 | 0.1 | 0.05 | -0.01 | -0.049 | 0.118 | -0.04 |
| MBOAT2 (UniProt Q6ZWT7) | 0.02 | -0.01 | 0.121 | 0.159 | -0.103 | -0.015 | -0.251 | 0.026 | 0.045 | 0.284 |
| MRPL28 (UniProt Q13084) | 0.005 | 0.009 | 0.053 | -0.06 | 0.019 | 0.024 | 0.411 (active) | -0.356 | -0.016 | 0.055 |
| LAGE3 (UniProt Q14657) | 0.016 | 0.004 | 0.128 | -0.032 | 0.005 | 0.058 | -0.024 | -0.003 | 0.019 | -0.024 |
| LPIN1 isoform 7 (UniProt Q14693) | -0.057 | 0.065 | 0.1 | -0.057 | -0.002 | -0.003 | -0.052 | -0.05 | 0.024 | 0.028 |
| LYAR (UniProt Q9NX58) | 0.011 | 0.005 | -0.024 | 0.005 | 0.003 | -0.027 | 0.312 (active) | -0.128 | 0.028 | -0.039 |
| MAP2K2 (UniProt P36507) | 0.224 | 0.184 | 0.026 | -0.076 | -0.089 | 0.008 | 0.252 | -0.047 | 0.093 | -0.002 |
| KMT2A isoform 3 (UniProt Q03164) | 0.044 | -0.033 | 0.042 | -0.035 | -0.054 | -0.058 | -0.093 | -0.01 | -0.069 | 0.034 |
| MPP1 (UniProt Q00013) | 0.014 | -0.005 | -0.014 | 0.001 | -0.029 | -0.011 | -0.008 | -0.034 | -0.001 | -0.007 |
| KIF4A (UniProt O95239) | 0.005 | 0.035 | -0.02 | -0.021 | -0.055 | 0.003 | 0.013 | -0.07 | 0.007 | -0.003 |
| MITD1 (UniProt Q8WV92) | 0.044 | 0.001 | 0.057 | 0.013 | -0.07 | -0.031 | -0.269 | -0.163 | 0.024 | 0.039 |
| LSG1 (UniProt Q9H089) | -0.056 | 0.046 | 0.037 | -0.084 | -0.065 | -0.01 | -0.124 | 0.064 | 0.043 | 0.024 |
| MECR (UniProt Q9BV79) | 0.055 | 0.035 | 0.008 | -0.05 | -0.008 | 0.004 | -0.043 | 0.023 | 0.095 | -0.007 |
| KIF21A isoform 5 (UniProt Q7Z4S6) | 0.03 | 0.041 | 0.005 | -0.038 | -0.026 | -0.025 | 0.165 | -0.101 | 0.037 | 0.017 |
| LARS (UniProt Q9P2J5) | -0.005 | 0.006 | 0.006 | -0.069 | -0.063 | 0.045 | 0.008 | -0.058 | -0.023 | -0.002 |
| MED12 isoform 2 (UniProt Q93074) | -0.075 | 0.005 | 0.057 | -0.012 | -0.065 | 0.037 | 0.002 | -0.066 | 0.026 | 0.022 |
| MAPK6 (UniProt Q16659) | 0.006 | 0.001 | 0.047 | 0.034 | -0.001 | -0.029 | 0.221 (active) | -0.02 | -0.014 | 0.014 |
| LBR (UniProt Q14739) | 0.012 | 0.008 | 0.041 | 0.014 | 0.156 | 0.052 | 0.117 | -0.22 | 0.064 | 0.048 |
